HT1080 IDH1KD tx – qHTS for induction of synthetic lethality in tumor cells producing 2HG: qHTS for the HT-1080-IDH1KD cell line; Potency, µM (highest dose often 46.1 µM), inactives show top-dose activity, negative = toxicity, actives largely listed as cytotoxic; hit rate 2% among 360,000; HT-1080 IDH1 knockdown viability, ATP luminescence, 48 h;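 further: 0% = DMSO wells and -100% = cell-free medium wells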
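HT-1080-IDH1KD cells (IDH1 knocked down), 750/well in RPMI with 5% FBS, treated with compound 48 h at 37 degrees C. Viability by CellTiter-Glo luminescence, normalised to DMSO and no-cell wells; concentration-response curves classed.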
HT1080NT lethal – qHTS for induction of synthetic lethality in tumor cells producing 2HG: qHTS for the HT-1080-NT fibrosarcoma cell line | HT-1080-NT fibrosarcoma viability, CellTiter-Glo ATP luminescence, 48 h | Potency, µM (top dose mostly 46.1 µM), for inactives: at the highest dose activity, negative = less viability, actives largely listed as cytotoxic | hit rate 1.6% among 360,000;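 further: NT is the 2HG producing partner of a matched IDH1 knockdown line; 0% = DMSO-treated cells and -100% = media-only wells without cells; nearly all actives have a fitted effect of over 55% in size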
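Viability by CellTiter-Glo luminescence after 48 h compound exposure at 37C of HT-1080-NT cells (750/well, RPMI, 5% FBS). % activity scaled between DMSO wells and medium-only wells, then curve-fitted and categorized by curve class.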
SW480 rerep – A quantitative high throughput screen for small molecules that induce DNA re-replication in SW480 colon adenocarcinoma cells. SW480 DNA re-replication, Hoechst DNA content imaging, 48 h. Potency, µM (doses to about 46.1 µM), inactives show top-dose re-replication activation, usual class: activators. hit rate 1.8% among 340,000; further: % of control where 0% means no effect; nearly all actives have a fitted effect of over 55% in size
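SW480 cells exposed to compounds for 48 hr at 37 C, 5% CO2, then Hoechst-stained 40 min. Nuclear DNA content imaged by fluorescence scanning (405 nm excitation, 500-530 nm emission); re-replication scored as increased high-intensity nuclei.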
KB-3-1 tox – qHTS assay for MDR1-selective chemotherapeutics: Primary screen using the parental adenocarcinoma cell KB-3-1; KB-3-1 viability, CellTiter-Glo ATP luminescence, 72 h; Potency, µM (top dose mostly 46.1 µM), actives largely listed as cytotoxic; hit rate 1.4% among 400,000; AID 1347075, 2019; further: on the % scale 0 is the no-effect control and ±100 the full control effect; nearly all actives have a fitted effect of over 60% in size
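Parental KB-3-1 adenocarcinoma cells in phenol-red-free DMEM with 10% FBS were pin-treated with compounds at several concentrations, incubated 72 h at 37 °C, and viability read by CellTiter-Glo luminescence; concentration-effect curves were fitted after normalization.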
KB-V1 cytotox – qHTS assay for MDR1-selective chemotherapeutics: Primary screen using the drug-selected MDR subline cells KB-V1; KB-V1 MDR cells viability, CellTiter-Glo, 72 h; Potency, µM (doses to about 46.1 µM), actives largely listed as cytotoxic; hit rate 3.4% among 400,000; AID 1347076, 2019; further: on the % scale 0 is the no-effect control and ±100 the full control effect; nearly all actives have a fitted effect of over 60% in size
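KB-V1, DMEM (no phenol red) + 10% FBS; cpd pin-transferred, titration series; 72 h, 37 degrees C; CellTiter-Glo, luminescence. Data normalized, curve-fit.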
MCF10A rereplic – A quantitative high throughput screen for small molecules that induce DNA re-replication in MCF 10a normal breast cells. Potency, µM (highest dose often 46.1 µM), inactives show at the highest dose activity, positive = re-replication, actives largely listed as activators. hit rate 2.9% among 350,000. MCF 10A DNA re-replication, Hoechst nuclear intensity, 48 h; further: % of control where 0% means no effect; nearly all actives have a fitted effect of over 50% in size
Active calls of the source: *; [ ] = another dose, or the depositor's remark. Hits are enriched below; roughly 7.9% of the tested compounds scored in any of these assays. The call rests on the fitted dose curve; in most records, active means well fitted curve in the direction sought with a large enough effect; inconclusive means small, poorly fitted or top-dose-only effect, or another doubt; inactive means no such curve, though single readings can be large; an effect the other way counts as inactive or inconclusive. Potency means the concentration at half of the fitted maximal effect.

What do the screens show for `NN=C1c2ccccc2C(=O)C1C(=O)C(c1ccccc1)c1ccccc1` (configuration not stated)?
HT1080 IDH1KD tx: -1%; HT1080NT lethal: -4%; SW480 rerep: 4%; KB-3-1 tox: inactive; KB-V1 cytotox: inactive; MCF10A rereplic: 12µM*

Results for CCOC(=O)/C(=C\c1ccccc1)C(=O)CCN1CCOCC1 ?
HT1080 IDH1KD tx: 7%; HT1080NT lethal: 6%; SW480 rerep: 0%; KB-3-1 tox: inactive; KB-V1 cytotox: inconclusive; MCF10A rereplic: 21µM*

Results for CCc1nnc(NC(=O)c2ccc(N(C)S(=O)(=O)c3ccccc3)cc2)s1 ?
HT1080 IDH1KD tx: -13%; HT1080NT lethal: 2%; SW480 rerep: -8%; KB-3-1 tox: inactive; KB-V1 cytotox: 6.5µM*; MCF10A rereplic: -3%

Results for CCCOC(=O)c1ccc(Oc2cn[nH]c2-c2ccc(OC)cc2O)cc1 ?
HT1080 IDH1KD tx: 18µM*; HT1080NT lethal: 21µM*; SW480 rerep: inconclusive; KB-3-1 tox: inconclusive; KB-V1 cytotox: inconclusive; MCF10A rereplic: inconclusive

Results for Cc1cc(C(=O)N2CCN(c3ccccc3)CC2)c(C)o1 ?
HT1080 IDH1KD tx: inconclusive; HT1080NT lethal: 4%; SW480 rerep: 3%; KB-3-1 tox: inactive; KB-V1 cytotox: inconclusive; MCF10A rereplic: -17%

Results for Cc1cc(OC2CCCCC2)nc(-c2ccccc2O)n1 ?
HT1080 IDH1KD tx: 1%; HT1080NT lethal: 1%; SW480 rerep: 10%; KB-3-1 tox: inactive; KB-V1 cytotox: inactive; MCF10A rereplic: 21µM*

Results for CCn1nc(C)c(NS(=O)(=O)c2ccc(C)cc2)c1C ?
HT1080 IDH1KD tx: -4%; HT1080NT lethal: -24%; SW480 rerep: -4%; KB-3-1 tox: inconclusive; KB-V1 cytotox: 16µM*; MCF10A rereplic: 3%

Results for CC(=O)c1ccc2noc(-c3ccc(C)cc3)c2c1 ?
HT1080 IDH1KD tx: 13%; HT1080NT lethal: 0%; SW480 rerep: 9%; KB-3-1 tox: inactive; KB-V1 cytotox: inactive; MCF10A rereplic: inconclusive

How did CN1CCN(CCCCC(=O)c2ccccc2)CC1 do in these assays?
HT1080 IDH1KD tx: 7%; HT1080NT lethal: 2%; SW480 rerep: -3%; KB-3-1 tox: inactive; KB-V1 cytotox: inactive; MCF10A rereplic: inconclusive

Results for COCCN(C(=O)COC(=O)c1ccc2[nH]c(C)c(C)c2c1)c1c(N)n(Cc2ccccc2)c(=O)[nH]c1=O ?
HT1080 IDH1KD tx: -7%; HT1080NT lethal: -1%; SW480 rerep: inconclusive; KB-3-1 tox: inactive; KB-V1 cytotox: inactive; MCF10A rereplic: 20%

What do the screens show for `C=CCn1c(SCc2nc3cc(C(=O)OC)ccc3c(=O)[nH]2)nc2sc(CC)cc2c1=O`?
HT1080 IDH1KD tx: -2%; HT1080NT lethal: -5%; SW480 rerep: 7%; KB-3-1 tox: inactive; KB-V1 cytotox: 5.2µM*; MCF10A rereplic: 8%

How did CCOC(=O)c1cccc(S(=O)(=O)N(CCO)Cc2cc3cc(OC)ccc3[nH]c2=O)c1 do in these assays?
HT1080 IDH1KD tx: -13%; HT1080NT lethal: -12%; SW480 rerep: 2%; KB-3-1 tox: inactive; KB-V1 cytotox: inconclusive; MCF10A rereplic: inconclusive

How did Clc1cccc(-c2nc(-c3ccccn3)no2)c1 do in these assays?
HT1080 IDH1KD tx: inconclusive; HT1080NT lethal: inconclusive; SW480 rerep: -13%; KB-3-1 tox: inconclusive; KB-V1 cytotox: inactive; MCF10A rereplic: -5%

Results for CCOc1ccc(NC(=O)CCC(=O)N2CCSc3ccccc32)cc1 ?
HT1080 IDH1KD tx: 0%; HT1080NT lethal: -2%; SW480 rerep: -1%; KB-3-1 tox: inactive; KB-V1 cytotox: inactive; MCF10A rereplic: 1%

What do the screens show for `Cc1c(C(=O)NCc2ccc3c(c2)OCCO3)sc(=O)n1Cc1ccc(S(=O)(=O)N(C)C)cc1`?
HT1080 IDH1KD tx: inconclusive; HT1080NT lethal: -1%; KB-3-1 tox: inconclusive; KB-V1 cytotox: 9.2µM*

What do the screens show for `Cc1ccc(CN(c2ccc(C(=O)Nc3ccc4c(c3)OCO4)cc2)S(C)(=O)=O)cc1`?
HT1080 IDH1KD tx: -6%; HT1080NT lethal: 0%; SW480 rerep: 24%; KB-3-1 tox: inactive; KB-V1 cytotox: 6.5µM*; MCF10A rereplic: -3%

What do the screens show for `Cc1c(N=C2N=C(NC(=O)Nc3ccc(Cl)cc3)c3ccccc32)c(=O)n(-c2ccccc2)n1C`?
HT1080 IDH1KD tx: -20%; HT1080NT lethal: 0%; SW480 rerep: 7%; KB-3-1 tox: inactive; KB-V1 cytotox: inactive; MCF10A rereplic: 16µM*

How did Cc1c(C)n(Cc2ccccc2)c2ccc(C(=O)NCCN3CCOCC3)cc12 do in these assays?
HT1080 IDH1KD tx: -21%; HT1080NT lethal: -26%; SW480 rerep: 17%; KB-3-1 tox: inactive; KB-V1 cytotox: inactive; MCF10A rereplic: 11%

What do the screens show for `Fc1cccc(F)c1-n1c(CN2CCCCC2)csc1=S`?
HT1080 IDH1KD tx: inconclusive; HT1080NT lethal: inconclusive; SW480 rerep: 15µM*; KB-3-1 tox: 23µM*; KB-V1 cytotox: inconclusive; MCF10A rereplic: inconclusive

What do the screens show for `FC(F)(F)c1cc(CO[C@@H]2CCCN[C@@H]2c2ccccc2)cc(C(F)(F)F)c1`?
HT1080 IDH1KD tx: 23µM*; HT1080NT lethal: inconclusive; SW480 rerep: inconclusive; KB-3-1 tox: inactive; KB-V1 cytotox: inactive; MCF10A rereplic: inconclusive

How did Cc1ccccc1OCC(=O)NCC(c1ccc(Cl)cc1)N1CCCCC1 (configuration not stated) do in these assays?
KB-3-1 tox: inactive; KB-V1 cytotox: inactive

Results for O=C(CCN1C(=O)c2ccccc2C1=O)NCc1ccco1 ?
HT1080 IDH1KD tx: -6%; HT1080NT lethal: -3%; SW480 rerep: -4%; KB-3-1 tox: inactive; KB-V1 cytotox: inactive; MCF10A rereplic: -6%

What do the screens show for `COc1ccccc1/C=C/C1(C(=O)NC2CCCC2)CC(=O)N1c1ccc(C)cc1` (configuration not stated)?
HT1080 IDH1KD tx: inconclusive; HT1080NT lethal: inconclusive; SW480 rerep: inconclusive; KB-3-1 tox: 21µM*; KB-V1 cytotox: 2.9µM*; MCF10A rereplic: 18µM*

What do the screens show for `COc1ccc(OC)c(NS(=O)(=O)c2ccc(Cl)s2)c1`?
HT1080 IDH1KD tx: inconclusive; HT1080NT lethal: inconclusive; SW480 rerep: inconclusive; KB-3-1 tox: inconclusive; KB-V1 cytotox: 16µM*; MCF10A rereplic: inconclusive

How did COc1ccc(-c2nnc(SCC(=O)NC3CCCCC3)nc2-c2ccc(OC)cc2)cc1 do in these assays?
KB-3-1 tox: inactive; KB-V1 cytotox: inactive
